Values joined by “and” are separate entries in the source; they are usually repeats but may differ in a detail not shown here. Equal values may be shown once. Inconclusive results are not listed. Active and inactive are the calls of the source. Unless noted, the call rests on the fitted dose curve; in most records, active means well fitted curve in the direction sought with a large enough effect; inconclusive means small, poorly fitted or top-dose-only effect, or another doubt; inactive means no such curve, though single readings can be large; an effect the other way counts as inactive or inconclusive.
Legend:
CAOV3 = assay: Primary qHTS to identify gynecologic anti-cancer compounds using libraries of approved drugs and bioactive compounds (AID 1345084); conditions: Gynecologic cancer cell panel viability, ATPlite luminescence, 48 h; series mostly up to 57.5 µM; further: on the % scale 0 is the no-effect control and ±100 the full control effect; nearly all actives have a fitted effect of over 55% in size
How it was run: (§1)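 In this quantitative HTS, cell killing is estimated from loss of ATP-dependent luciferase light. Cells see five compound concentrations over a 48 h exposure.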

CASKI = assay: as above; conditions: Gynecologic cancer cell panel viability, ATPlite luminescence, 48 h; series mostly up to 57.5 µM
How it was run: as §1

Es-2 = assay: as above; conditions: Gynecologic cancer cell panel viability, ATPlite luminescence, 48 h; series mostly up to 57.5 µM
How it was run: as §1

HeLa = assay: as above; conditions: Gynecologic cancer cell panel viability, ATPlite luminescence, 48 h; series mostly up to 57.5 µM
How it was run: as §1

Hek293T = assay: as above; conditions: Gynecologic cancer cell panel viability, ATPlite luminescence, 48 h, control line for the selectivity index; series mostly up to 57.5 µM
How it was run: as §1

JEG-3 = assay: as above; conditions: Gynecologic cancer cell panel viability, ATPlite luminescence, 48 h; series mostly up to 57.5 µM
How it was run: as §1

OV90 = assay: as above; conditions: Gynecologic cancer cell panel viability, ATPlite luminescence, 48 h; series mostly up to 57.5 µM
How it was run: as §1

PA-1 = assay: as above; conditions: Gynecologic cancer cell panel viability, ATPlite luminescence, 48 h; series mostly up to 57.5 µM
How it was run: as §1

SKOV3 = assay: as above; conditions: Gynecologic cancer cell panel viability, ATPlite luminescence, 48 h; series mostly up to 57.5 µM
How it was run: as §1

Tov-21-G = assay: as above; conditions: Gynecologic cancer cell panel viability, ATPlite luminescence, 48 h; series mostly up to 57.5 µM
How it was run: as §1

Tov112D = assay: as above; conditions: Gynecologic cancer cell panel viability, ATPlite luminescence, 48 h; series mostly up to 57.5 µM
How it was run: as §1

[1] = Drug repurposing screens with cells derived from glioblastoma tumor samples (AID 1345199); conditions: GBM patient neurospheres viability, ATP luminescence, 48 h; further: nearly all actives have a fitted effect of over 40% in size; further: potency means the concentration at half of the fitted maximal effect; on activity, negative = cell killing: on the % scale 0 is the no-effect control and ±100 the full control effect
How it was run: (§2)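 Primary testing used CD133+ neurospheres from four GBM patients, seven concentrations, 48 h exposure and ATP-based viability; confirmation added three slower-growing patient lines.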

[2] = qHTS assay to identify inhibitors of the type 1 interferon - major histocompatibility complex class I in skeletal muscle: Counter screen cell viability and HiBit confirmation (AID 1347412); conditions: iHSKM muscle cells + IFN-b, HiBiT or CellTiter-Glo, 24 h; Potency: HiBiT unless noted; Viability, at 45.9 µM (top of the series); further: on the % scale 0 is the no-effect control and ±100 the full control effect; nearly all actives have a fitted effect of over 60% in size
How it was run: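 Human myoblast knock-in line, 4.0 ng/ml IFN-beta stimulation, 24 h compound treatment. Endpoints: HiBiT lytic luminescence (HLA-B level) and CellTiter Glo (ATP). Dosing 12 concentrations, 3-fold steps, 46 uM highest final.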

astro = assay: Drug repurposing screens with cells derived from glioblastoma tumor samples (AID 1345199); conditions: viability, ATP luminescence, 48 h; series mostly up to 45.9 µM; further: nearly all actives have a fitted effect of over 40% in size; further: potency means the concentration at half of the fitted maximal effect; on activity, negative = cell killing: on the % scale 0 is the no-effect control and ±100 the full control effect
How it was run: as §2

[3] = target: Nuclear receptor subfamily 1 group I member 2 (Rattus norvegicus) (UniProt Q9R1A7); assay: qHTS assay for small molecule activators of the rat pregnane X receptor (rPXR) signaling pathway (AID 651751; call rule not given here; further: 0% is about no effect); conditions: rPXR reporter cells, luciferase (One-Glo), 24 h
Chain of Nuclear receptor subfamily 1 group I member 2 (Rattus norvegicus) (Q9R1A7 whole entry, looked up): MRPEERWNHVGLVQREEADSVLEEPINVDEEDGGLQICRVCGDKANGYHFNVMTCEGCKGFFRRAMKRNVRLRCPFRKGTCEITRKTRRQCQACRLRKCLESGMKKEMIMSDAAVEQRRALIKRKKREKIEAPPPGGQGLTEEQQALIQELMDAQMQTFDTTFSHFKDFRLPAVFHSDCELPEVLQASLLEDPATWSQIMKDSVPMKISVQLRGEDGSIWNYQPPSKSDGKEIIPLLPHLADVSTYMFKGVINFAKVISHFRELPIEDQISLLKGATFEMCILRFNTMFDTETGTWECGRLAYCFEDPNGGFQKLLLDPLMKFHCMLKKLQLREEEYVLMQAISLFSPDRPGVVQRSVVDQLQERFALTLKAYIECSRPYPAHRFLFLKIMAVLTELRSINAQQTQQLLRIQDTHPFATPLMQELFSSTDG

[4] = qHTS assay for small molecule activators of the human pregnane X receptor (PXR) signaling pathway (AID 720659; call rule not given here; further: 0% is about no effect)
[5] = at 45.9 µM (top of the series), tumour line B
[6] = at 45.9 µM (top of the series), tumour line D
[7] = at 46 µM (top of the series), tumour line A
[8] = at 46.1 µM (top of the series), tumour line C

CC(=O)OCC(=O)[C@@]1(O)CC[C@H]2[C@@H]3CCC4=CC(=O)C=C[C@]4(C)[C@H]3[C@@H](O)C[C@@]21C
inactive: Potency (CAOV3) | Potency (CASKI) | Potency (Es-2) | Potency (HeLa) | Potency (Hek293T) | Potency (JEG-3) | Potency (OV90) | Potency (PA-1) | Potency (SKOV3) | Potency (Tov-21-G) | Potency (Tov112D) | activity, negative = cell killing [1, 5] -3.24% | activity, negative = cell killing [1, 6] -10.4% | activity, negative = cell killing [1, 7] -4.22% | activity, negative = cell killing [1, 8] 5.52% | Potency [2]

C[C@]12CCC(=O)C=C1CC[C@H]1[C@@H]3CC[C@](O)(C(=O)CO)[C@@]3(C)C[C@H](O)[C@@]12F
inactive: Potency (CAOV3) | Potency (CASKI) | Potency (Es-2) | Potency (HeLa) | Potency (Hek293T) | Potency (JEG-3) | Potency (OV90) | Potency (PA-1) | Potency (SKOV3) | Potency (Tov-21-G) | Potency (Tov112D) | activity, negative = cell killing [1, 5] -5.55% and -2.43% | activity, negative = cell killing [1, 6] -21.3% and -14.3% | activity, negative = cell killing [1, 7] -18.5% and -26.2% | activity, negative = cell killing [1, 8] -25.3% and 1.15% | Potency [2]

CN1C(CCl)Nc2cc(Cl)c(S(N)(=O)=O)cc2S1(=O)=O (stereo not given)
inactive: Potency (CAOV3) | Potency (CASKI) | Potency (Es-2) | Potency (HeLa) | Potency (Hek293T) | Potency (JEG-3) | Potency (OV90) | Potency (PA-1) | Potency (SKOV3) | Potency (Tov-21-G) | Potency (Tov112D) | activity, negative = cell killing [1, 5] -5.52% | activity, negative = cell killing [1, 6] -2.64% | activity, negative = cell killing [1, 8] -28.6% | Potency (astro)

COC(=O)CCc1ccc(OCC(O)CNC(C)C)cc1 (stereo not given)
inactive: Potency (CAOV3) | Potency (CASKI) | Potency (Es-2) | Potency (HeLa) | Potency (Hek293T) | Potency (JEG-3) | Potency (OV90) | Potency (PA-1) | Potency (SKOV3) | Potency (Tov-21-G) | Potency (Tov112D) | activity, negative = cell killing [1, 5] -6.72% | activity, negative = cell killing [1, 6] -12.4% | activity, negative = cell killing [1, 8] -12.3% | Potency (astro)

CCCCc1nc(Cl)c(CO)n1Cc1ccc(-c2ccccc2-c2nn[nH]n2)cc1
inactive: Potency (CAOV3) | Potency (CASKI) | Potency (Es-2) | Potency (HeLa) | Potency (Hek293T) | Potency (JEG-3) | Potency (OV90) | Potency (PA-1) | Potency (SKOV3) | Potency (Tov-21-G) | Potency (Tov112D) | activity, negative = cell killing [1, 5] -2.59% | activity, negative = cell killing [1, 6] -10.9% | activity, negative = cell killing [1, 8] -14.8% | Potency (astro)

O=C(COc1ccc(Cl)cc1)N1CCN(Cc2ccc3c(c2)OCO3)CC1
active: Potency ([1]; tumour line A) 20 µM
inactive: Potency (CAOV3) | Potency (CASKI) | Potency (Es-2) | Potency (HeLa) | Potency (Hek293T) | Potency (JEG-3) | Potency (OV90) | Potency (PA-1) | Potency (SKOV3) | Potency (Tov-21-G) | Potency (Tov112D) | activity, negative = cell killing [1, 5] -2.59% | activity, negative = cell killing [1, 6] -28.6% | Potency (astro)

C=C1C[C@H]2[C@@H]3C=C(C)C4=CC(=O)CC[C@]4(C)[C@H]3CC[C@]2(C)[C@@]1(OC(C)=O)C(C)=O
inactive: Potency (CAOV3) | Potency (CASKI) | Potency (Es-2) | Potency (HeLa) | Potency (Hek293T) | Potency (JEG-3) | Potency (OV90) | Potency (PA-1) | Potency (SKOV3) | Potency (Tov-21-G) | Potency (Tov112D) | activity, negative = cell killing [1, 5] -28.2% | activity, negative = cell killing [1, 6] -24.4% | activity, negative = cell killing [1, 8] -11.9% | Potency (astro)

Cc1ncc(CSSCc2cnc(C)c(O)c2CO)c(CO)c1O
inactive: Potency (CAOV3) | Potency (CASKI) | Potency (Es-2) | Potency (HeLa) | Potency (Hek293T) | Potency (JEG-3) | Potency (OV90) | Potency (PA-1) | Potency (SKOV3) | Potency (Tov-21-G) | Potency (Tov112D) | activity, negative = cell killing [1, 5] -0.0133% | activity, negative = cell killing [1, 6] -10.6% | activity, negative = cell killing [1, 8] 3.55% | Potency (astro)

Cc1ccc(C(=O)C(C)CN2CCCCC2)cc1 (stereo not given)
inactive: Potency (CAOV3) | Potency (CASKI) | Potency (Es-2) | Potency (HeLa) | Potency (Hek293T) | Potency (JEG-3) | Potency (OV90) | Potency (PA-1) | Potency (SKOV3) | Potency (Tov-21-G) | Potency (Tov112D) | activity, negative = cell killing [1, 5] -5.6% and -9.58% | activity, negative = cell killing [1, 6] -3.01% and -24.6% | activity, negative = cell killing [1, 8] 4.06% and 1.53% | Potency (astro)

CC/C(=C(/CC)c1ccc(O)cc1)c1ccc(O)cc1
active: Potency ([1]; tumour line A) 14.1 µM
inactive: Potency (CAOV3) | Potency (CASKI) | Potency (Es-2) | Potency (HeLa) | Potency (Hek293T) | Potency (JEG-3) | Potency (OV90) | Potency (PA-1) | Potency (SKOV3) | Potency (Tov-21-G) | Potency (Tov112D) | activity, negative = cell killing [1, 5] -24.8% | activity, negative = cell killing [1, 8] -3.33% | max response [3] 1.62% and -5.34%

COc1ccc(CN2CCN(C(c3ccc(F)cc3)c3ccc(F)cc3)CC2)c(OC)c1OC
active: Potency ([1]; tumour line A) 3.16 µM | Potency ([1]; tumour line D) 11.2 µM | Potency (astro) 35.5 µM
inactive: Potency (CAOV3) | Potency (CASKI) | Potency (Es-2) | Potency (HeLa) | Potency (Hek293T) | Potency (JEG-3) | Potency (OV90) | Potency (PA-1) | Potency (SKOV3) | Potency (Tov-21-G) | Potency (Tov112D) | activity, negative = cell killing [1, 8] -24.3%

CC(O)(P(=O)(O)O)P(=O)(O)O
inactive: Potency (CAOV3) | Potency (CASKI) | Potency (Es-2) | Potency (HeLa) | Potency (Hek293T) | Potency (JEG-3) | Potency (OV90) | Potency (PA-1) | Potency (SKOV3) | Potency (Tov-21-G) | Potency (Tov112D) | activity, negative = cell killing [1, 5] -12.4% | activity, negative = cell killing [1, 6] 0.0097% | activity, negative = cell killing [1, 7] -26.7% | activity, negative = cell killing [1, 8] -3.69% | Potency (astro) | max response [3] -3.46% | outcome [4]
